# About 410 targets per protein were measured; listed, in parts, are those with the strongest signals and a random draw of the rest.
# B1: Gal-9-hFc (Mus musculus), O08573-2 (protein)
# chain: MALFSAQSPYINPIIPFTGPIQGGLQEGLQVTLQGTTKSFAQRFVVNFQNSFNGNDIAFHFNPRFEEGGYVVCNTKQNGQWGPEERKMQMPFQKGMPFELCFLVQRSEFKVMVNKKFFVQYQHRVPYHLVDTIAVSGCLKLSFITFQTQNFRPAHQAPMAQTTIHMVHSTPGQMFSTPGIPPVVYPTPAYTIPFYTPIPNGLYPSKSIMISGNVLPDATRFHINLRCGGDIAFHLNPRFNENAVVRNTQINNSWGQEERSLLGRMPFSRGQSFSVWIICEGHCFKVAVNGQHMCEYYHRLKNLQDINTLEVAGDIQLTHVQT
# How the values were obtained:
# Test in all cases: glycan array binding signal (z-score within array); higher = stronger binding
# Conditions in all cases: glycan notation: IUPAC condensed, linker removed
# [1] = target: Fuc(a1-2)Gal(b1-3)GalNAc(b1-3)Gal(a1-4)Gal(b1-4)Glc
# Method in brief: (§1)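 Columns mapping to the same glycan were averaged after glycan names were converted to IUPAC-condensed notation. The data come from 3228 arrays in the Consortium for Functional Glycomics database, limited to those with an available protein sequence. Binding is reported as a within-array Z-score averaged across arrays of one protein sequence and across linkers.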
# [2] = target: Fuc(a1-2)[Gal(a1-3)]Gal(b1-4)GlcNAc(b1-2)Man(a1-3)[Fuc(a1-2)[Gal(a1-3)]Gal(b1-4)GlcNAc(b1-2)Man(a1-6)]Man(b1-4)GlcNAc(b1-4)GlcNAc
# Method in brief: as §1
# [3] = target: Fuc(a1-2)[Gal(a1-3)]Gal(b1-4)GlcNAc(b1-3)[Fuc(a1-2)[Gal(a1-3)]Gal(b1-4)GlcNAc(b1-6)]GalNAc
# Method in brief: as §1
# [4] = target: Fuc(a1-2)[Gal(a1-3)]Gal(b1-4)GlcNAc(b1-6)GalNAc
# Method in brief: as §1
# [5] = target: Fuc(a1-2)[GalNAc(a1-3)]Gal(b1-4)[Fuc(a1-3)]GlcNAc
# Method in brief: as §1
# [6] = target: Fuc(a1-3)[Gal(b1-4)]GlcNAc(b1-6)GalNAc
# Method in brief: as §1
# [7] = target: Fuc(a1-3)[Gal3S(b1-4)]Glc
# Method in brief: as §1
# [8] = target: Gal(a1-3)Gal(b1-4)[Fuc(a1-3)]GlcNAc(b1-2)Man(a1-3)[Gal(a1-3)Gal(b1-4)[Fuc(a1-3)]GlcNAc(b1-2)Man(a1-6)]Man(b1-4)GlcNAc(b1-4)GlcNAc
# Method in brief: as §1
# Gal(a1-4)GlcNAc = target: Gal(a1-4)GlcNAc
# Method in brief: as §1
# Gal(b1-3)Gal = target: Gal(b1-3)Gal
# Method in brief: as §1
# [9] = target: Gal(b1-3)GlcNAc(a1-3)Gal(b1-4)GlcNAc
# Method in brief: as §1
# Gal(b1-3)GlcNAc(b1-2)Man = target: Gal(b1-3)GlcNAc(b1-2)Man
# Method in brief: as §1
# [10] = target: Gal(b1-3)GlcNAc(b1-3)Gal(b1-3)GlcNAc
# Method in brief: as §1
# [11] = target: Gal(b1-3)[Neu5Ac(a2-6)]GalNAc
# Method in brief: as §1
# [12] = target: Gal(b1-3)[Neu5Ac(a2-6)]GlcNAc(b1-4)Gal(b1-4)Glc
# Method in brief: as §1
# Gal(b1-4)Gal = target: Gal(b1-4)Gal
# Method in brief: as §1
# Gal(b1-4)GlcNAc = target: Gal(b1-4)GlcNAc
# Method in brief: as §1
# [13] = target: Gal(b1-4)GlcNAc(b1-3)Gal(b1-4)GlcNAc(b1-2)Man(a1-3)[Gal(b1-4)GlcNAc(b1-3)Gal(b1-4)GlcNAc(b1-2)Man(a1-6)]Man(b1-4)GlcNAc(b1-4)GlcNAc
# Method in brief: as §1
# [14] = target: Gal(b1-4)GlcNAc(b1-3)Gal(b1-4)GlcNAc(b1-2)[Gal(b1-4)GlcNAc(b1-3)Gal(b1-4)GlcNAc(b1-6)]Man(a1-6)[Gal(b1-4)GlcNAc(b1-3)Gal(b1-4)GlcNAc(b1-2)Man(a1-3)]Man(b1-4)GlcNAc(b1-4)GlcNAc
# Method in brief: as §1
# [15] = target: Gal(b1-4)GlcNAc(b1-3)Gal(b1-4)GlcNAc(b1-3)GalNAc
# Method in brief: as §1
# [16] = target: Gal(b1-4)GlcNAc(b1-3)[GlcNAc(b1-6)]Gal(b1-4)GlcNAc
# Method in brief: as §1
# Gal3S(b1-4)Glc6S = target: Gal3S(b1-4)Glc6S
# Method in brief: as §1
# [17] = target: Gal3S(b1-4)[Fuc(a1-3)]GlcNAc6S
# Method in brief: as §1
# Gal6P(b1-4)GlcNAc = target: Gal6P(b1-4)GlcNAc
# Method in brief: as §1
# GalNAc(b1-4)GlcNAc = target: GalNAc(b1-4)GlcNAc
# Method in brief: as §1
# GalNAc4S6S(b1-4)GlcNAc = target: GalNAc4S6S(b1-4)GlcNAc
# Method in brief: as §1
# Glc(a1-6)Glc(a1-6)Glc = target: Glc(a1-6)Glc(a1-6)Glc
# Method in brief: as §1
# [18] = target: GlcNAc(b1-2)[GlcNAc(b1-4)]Man(a1-3)[GlcNAc(b1-4)][GlcNAc(b1-2)Man(a1-6)]Man(b1-4)GlcNAc(b1-4)GlcNAc
# Method in brief: as §1
# [19] = target: GlcNAc(b1-3)Gal(b1-4)GlcNAc(b1-3)Gal(b1-4)GlcNAc(b1-2)Man(a1-3)[GlcNAc(b1-3)Gal(b1-4)GlcNAc(b1-3)Gal(b1-4)GlcNAc(b1-2)Man(a1-6)]Man(b1-4)GlcNAc(b1-4)GlcNAc
# Method in brief: as §1
# [20] = target: GlcNAc(b1-3)Gal(b1-4)GlcNAc(b1-3)Gal(b1-4)GlcNAc(b1-3)Gal(b1-4)GlcNAc(b1-3)Gal(b1-4)GlcNAc(b1-2)Man(a1-3)[GlcNAc(b1-3)Gal(b1-4)GlcNAc(b1-3)Gal(b1-4)GlcNAc(b1-3)Gal(b1-4)GlcNAc(b1-3)Gal(b1-4)GlcNAc(b1-2)Man(a1-6)]Man(b1-4)GlcNAc(b1-4)GlcNAc
# Method in brief: as §1
# [21] = target: GlcNAc(b1-3)Gal(b1-4)GlcNAc(b1-6)[Gal(b1-3)]GalNAc
# Method in brief: as §1
# GlcNAc(b1-4)GlcNAc = target: GlcNAc(b1-4)GlcNAc
# Method in brief: as §1
# Kdn(a2-3)Gal(b1-3)GlcNAc = target: Kdn(a2-3)Gal(b1-3)GlcNAc
# Method in brief: as §1
# Kdn(a2-3)Gal(b1-4)Glc = target: Kdn(a2-3)Gal(b1-4)Glc
# Method in brief: as §1
# [22] = target: Man(a1-2)Man(a1-2)Man(a1-3)Man
# Method in brief: as §1
# [23] = target: Neu5Ac(a2-3)Gal(b1-3)GlcNAc(b1-2)[Neu5Ac(a2-3)Gal(b1-3)GlcNAc(b1-4)]Man(a1-6)[Neu5Ac(a2-3)Gal(b1-3)GlcNAc(b1-2)Man(a1-3)]Man(b1-4)GlcNAc(b1-4)GlcNAc
# Method in brief: as §1
# [24] = target: Neu5Ac(a2-3)Gal(b1-3)GlcNAc6S
# Method in brief: as §1
# [25] = target: Neu5Ac(a2-3)Gal(b1-4)GlcNAc(b1-2)Man
# Method in brief: as §1
# [26] = target: Neu5Ac(a2-3)Gal(b1-4)[Fuc(a1-3)]GlcNAc(b1-6)[Neu5Ac(a2-3)Gal(b1-3)]GalNAc
# Method in brief: as §1
# [27] = target: Neu5Ac(a2-6)Gal(b1-4)GlcNAc(b1-2)Man(a1-3)[GlcNAc(b1-4)][Neu5Ac(a2-6)Gal(b1-4)GlcNAc(b1-2)Man(a1-6)]Man(b1-4)GlcNAc(b1-4)GlcNAc
# Method in brief: as §1
# [28] = target: Neu5Ac(a2-6)Gal(b1-4)GlcNAc(b1-2)Man(a1-3)[Neu5Ac(a2-3)Gal(b1-4)GlcNAc(b1-2)Man(a1-6)]Man(b1-4)GlcNAc(b1-4)GlcNAc
# Method in brief: as §1
# [29] = target: Neu5Ac(a2-6)Gal(b1-4)GlcNAc(b1-2)Man(a1-3)[Neu5Ac(a2-6)Gal(b1-4)GlcNAc(b1-2)Man(a1-6)]Man(b1-4)GlcNAc(b1-4)[Fuc(a1-6)]GlcNAc
# Method in brief: as §1
# [30] = target: Neu5Ac(a2-6)Gal(b1-4)GlcNAc(b1-2)Man(a1-6)Man(b1-4)GlcNAc(b1-4)GlcNAc
# Method in brief: as §1
# [31] = target: Neu5Ac(a2-6)Gal(b1-4)GlcNAc(b1-3)Gal(b1-3)GlcNAc
# Method in brief: as §1
# [32] = target: Neu5Ac(a2-8)Neu5Ac(a2-8)Neu5Ac
# Method in brief: as §1
binder,measurement,setting,value
B1,glycan array binding signal (z-score),[1],-0.29
same,glycan array binding signal (z-score),[2],1.3
same,glycan array binding signal (z-score),[3],4.4
same,glycan array binding signal (z-score),[4],0.473
same,glycan array binding signal (z-score),[5],-0.286
same,glycan array binding signal (z-score),[6],0.042
same,glycan array binding signal (z-score),[7],-0.196
same,glycan array binding signal (z-score),[8],-0.043
same,glycan array binding signal (z-score),Gal(a1-4)GlcNAc,-0.452
same,glycan array binding signal (z-score),Gal(b1-3)Gal,0.036
same,glycan array binding signal (z-score),[9],-0.259
same,glycan array binding signal (z-score),Gal(b1-3)GlcNAc(b1-2)Man,-0.243
same,glycan array binding signal (z-score),[10],0.085
same,glycan array binding signal (z-score),[11],0.317
same,glycan array binding signal (z-score),[12],-0.501
same,glycan array binding signal (z-score),Gal(b1-4)Gal,0.307
same,glycan array binding signal (z-score),Gal(b1-4)GlcNAc,-0.167
same,glycan array binding signal (z-score),[13],1.94
same,glycan array binding signal (z-score),[14],3.74
same,glycan array binding signal (z-score),[15],0.354
same,glycan array binding signal (z-score),[16],2.07
same,glycan array binding signal (z-score),Gal3S(b1-4)Glc6S,4.35
same,glycan array binding signal (z-score),[17],3.57
same,glycan array binding signal (z-score),Gal6P(b1-4)GlcNAc,-0.364
same,glycan array binding signal (z-score),GalNAc(b1-4)GlcNAc,-0.176
same,glycan array binding signal (z-score),GalNAc4S6S(b1-4)GlcNAc,-0.079
same,glycan array binding signal (z-score),Glc(a1-6)Glc(a1-6)Glc,0.138
same,glycan array binding signal (z-score),[18],2.04
same,glycan array binding signal (z-score),[19],0.436
same,glycan array binding signal (z-score),[20],-0.207
same,glycan array binding signal (z-score),[21],-0.325
same,glycan array binding signal (z-score),GlcNAc(b1-4)GlcNAc,4.66
same,glycan array binding signal (z-score),Kdn(a2-3)Gal(b1-3)GlcNAc,-0.153
same,glycan array binding signal (z-score),Kdn(a2-3)Gal(b1-4)Glc,2.38
same,glycan array binding signal (z-score),[22],-0.431
same,glycan array binding signal (z-score),[23],-0.482
same,glycan array binding signal (z-score),[24],-0.023
same,glycan array binding signal (z-score),[25],3.47
same,glycan array binding signal (z-score),[26],0.233
same,glycan array binding signal (z-score),[27],-0.272
same,glycan array binding signal (z-score),[28],-0.448
same,glycan array binding signal (z-score),[29],-0.496
same,glycan array binding signal (z-score),[30],-0.192
same,glycan array binding signal (z-score),[31],-0.307
same,glycan array binding signal (z-score),[32],2.03

# — the supplement of paper PMC8728848
